This excerpt belongs to a sample that is enriched for hits.
Dicer inh: inhibitors of Dicer pre-microRNA processing, primary screen, biochemical, cat-ELCCA, chemiluminescence; z-score at 25 µM; Endoribonuclease Dicer (Homo sapiens), Q9UPY3; AID 1347074, 2019; hit rate 6% among 47,000; cat-ELCCA pre-miR-21 Dicer processing; stronger effect = higher value; in the data active = z-score above about 3, passing the limit was not always enough;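 note: plate controls were vehicle for no effect and no enzyme for full effect; higher signal means more uncleaved substrate so more Dicer inhibition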
Target sequence (Q9UPY3 whole entry, looked up): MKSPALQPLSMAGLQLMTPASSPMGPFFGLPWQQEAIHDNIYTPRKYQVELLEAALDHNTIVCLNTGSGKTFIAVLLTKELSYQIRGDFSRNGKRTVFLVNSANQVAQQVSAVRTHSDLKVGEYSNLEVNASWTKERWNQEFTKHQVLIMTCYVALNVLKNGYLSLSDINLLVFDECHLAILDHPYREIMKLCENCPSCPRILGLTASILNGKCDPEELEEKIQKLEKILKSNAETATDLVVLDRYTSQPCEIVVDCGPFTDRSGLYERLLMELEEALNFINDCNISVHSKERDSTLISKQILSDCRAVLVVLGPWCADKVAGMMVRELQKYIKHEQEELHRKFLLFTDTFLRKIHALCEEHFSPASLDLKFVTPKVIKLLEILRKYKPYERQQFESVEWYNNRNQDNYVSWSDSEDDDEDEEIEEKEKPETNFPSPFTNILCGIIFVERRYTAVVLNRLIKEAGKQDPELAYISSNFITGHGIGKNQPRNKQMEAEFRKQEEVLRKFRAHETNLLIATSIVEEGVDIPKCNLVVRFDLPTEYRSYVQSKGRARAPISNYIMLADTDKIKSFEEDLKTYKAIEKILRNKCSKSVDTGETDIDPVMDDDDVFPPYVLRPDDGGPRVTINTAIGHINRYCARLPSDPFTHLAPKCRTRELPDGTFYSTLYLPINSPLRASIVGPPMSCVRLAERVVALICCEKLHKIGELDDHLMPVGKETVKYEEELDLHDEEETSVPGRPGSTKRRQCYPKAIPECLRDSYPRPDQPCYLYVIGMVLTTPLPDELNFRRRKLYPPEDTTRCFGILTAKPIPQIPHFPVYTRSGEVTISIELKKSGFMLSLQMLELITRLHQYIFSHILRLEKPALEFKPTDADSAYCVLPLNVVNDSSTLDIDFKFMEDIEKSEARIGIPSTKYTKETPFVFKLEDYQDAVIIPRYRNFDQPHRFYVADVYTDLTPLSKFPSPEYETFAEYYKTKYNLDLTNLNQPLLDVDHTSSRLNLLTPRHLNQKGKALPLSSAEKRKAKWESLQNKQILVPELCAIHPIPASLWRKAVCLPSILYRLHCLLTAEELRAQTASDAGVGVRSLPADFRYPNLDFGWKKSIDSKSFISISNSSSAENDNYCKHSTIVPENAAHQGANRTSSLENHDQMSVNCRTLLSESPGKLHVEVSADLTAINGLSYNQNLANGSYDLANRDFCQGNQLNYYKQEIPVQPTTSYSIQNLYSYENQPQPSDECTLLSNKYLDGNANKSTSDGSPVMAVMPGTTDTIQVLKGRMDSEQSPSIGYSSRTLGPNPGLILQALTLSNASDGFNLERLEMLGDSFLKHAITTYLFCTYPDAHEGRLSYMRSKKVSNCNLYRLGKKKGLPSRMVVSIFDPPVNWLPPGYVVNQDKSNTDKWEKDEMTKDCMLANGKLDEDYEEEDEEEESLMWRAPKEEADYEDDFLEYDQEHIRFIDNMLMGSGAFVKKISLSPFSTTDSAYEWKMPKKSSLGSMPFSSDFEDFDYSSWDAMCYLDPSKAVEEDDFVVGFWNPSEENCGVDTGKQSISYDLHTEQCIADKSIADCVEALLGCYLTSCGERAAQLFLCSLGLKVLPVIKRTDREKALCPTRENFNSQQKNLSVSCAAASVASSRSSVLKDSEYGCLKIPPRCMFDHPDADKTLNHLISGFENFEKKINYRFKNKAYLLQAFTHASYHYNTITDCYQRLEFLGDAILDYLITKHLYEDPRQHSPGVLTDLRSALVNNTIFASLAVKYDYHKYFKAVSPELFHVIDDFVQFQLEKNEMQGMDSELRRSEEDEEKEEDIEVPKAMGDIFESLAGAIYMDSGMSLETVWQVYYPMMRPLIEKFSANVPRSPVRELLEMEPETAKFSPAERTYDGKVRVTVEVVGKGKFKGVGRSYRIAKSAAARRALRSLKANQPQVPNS
Starred values were filed as active, the others as inactive.

SMILES	Dicer inh
NC(CCCP(=O)(O)O)C(=O)O (centres undefined)	3.2*
COc1ccc(-c2cnc(NCc3cc(Br)ccc3F)n2C)cc1	-1.2
COC(=O)Cc1c(-c2ccccc2)c2cc(Br)ccc2[nH]c1=O	3.9*
O=C(Nc1ccc(-c2nc3ccccc3o2)c(O)c1)c1ccc([N+](=O)[O-])o1	0.35
Cc1nnc(SCc2cc(Br)cc(Br)c2)[nH]c1=O	0.5
COc1ccc(/C(O)=C2\C(=O)C(=O)N(CCCN(C)C)C2c2ccccc2)cc1 (centres undefined)	1.4
Cc1cc(=O)oc2cc(NS(=O)(=O)c3ccc(F)cc3)ccc12	0.84
COc1ccc(/C=C(\C#N)c2ccc([N+](=O)[O-])cc2)cc1[N+](=O)[O-]	3.5*
OC1(c2ccc(Cl)cc2)CSc2nc3cc(C(F)(F)F)ccc3n21 (centres undefined)	0.2
Cc1csc(-c2noc(-c3ccc(C(C)(C)C)cc3)n2)c1Cl	-1.3
C#CCOC(=O)Nc1ccc(OCCOC)nc1	2.6
Cc1ccc(CN2C(=O)c3oc4ccc(F)cc4c(=O)c3C2c2ccc(O)cc2)cc1 (centres undefined)	0.85
O=C(O)c1c(-c2ccccc2)c2oc3ccccc3c2[nH]c1=O	4.4*
CCSc1nc(N2CCCC2)c2c(c1C#N)CC(C)(C)OC2	1.9
COC(=O)C1=NOC2C(=O)N(c3ccc(Cl)cc3)C(=O)C12 (centres undefined)	1.8
Cc1ccccc1-n1ncc(C(=O)O)c1C	0.31
C=CCn1c(-c2cccs2)nc2ccccc21	125
COc1ccc(-c2cnc(NCc3cc(Cl)ccc3O)n2C)cc1	1.3
CC(=O)c1c(C)cc(NC(C)(C)C)nc1NC(C)(C)C	0.45
COc1ccc(CNc2ncc(-c3ccc(Br)cc3)n2C)cc1OC	-0.09
CCOC(=O)N1CCC(N2CCN(S(=O)(=O)c3ccc(OC)cc3)CC2)CC1	0.1
COC(=O)c1c(NC(=O)c2ccccc2Br)sc2c1CCC2	1.4
Cc1cc(C(=O)NNC(=O)Nc2ccc(F)cc2F)nn1C(C)(C)C	1.6
CC1CN(C(=S)Nc2cccc(C(F)(F)F)c2)CC(C)O1 (centres undefined)	-0.87
COc1ccc(N2C(=O)CCC2=O)cc1	-0.74
SMILES	Dicer inh
CC(=O)c1sc(N2CCOCC2)nc1C	-0.85
Cc1cc(C)cc(Oc2c(C(F)(F)F)oc3cc(O)ccc3c2=O)c1	0.79
CCn1c(SCC(=O)c2c(C)[nH]c3ccccc23)nnc1-c1ccco1	2.6
O=c1[nH]c2ccsc2c(=O)n1CCO	3.2*
CO[C@H]1/C=C/O[C@@]2(C)Oc3c(C)c(O)c4c(O)c(c(/C=N/N5CCN(C6CCCC6)CC5)c(O)c4c3C2=O)NC(=O)/C(C)=C\C=C\[C@H](C)[C@H](O)[C@@H](C)[C@@H](O)[C@@H](C)[C@H](OC(C)=O)[C@@H]1C	-0.38
CCC1(CC)COC2(OC1)C(=O)Nc1ccccc12	1.2
N#Cc1c(NC(=O)c2ccc(S(=O)(=O)N3CCCCC3)cc2)sc2c1CCCC2	1.2
COc1ccc(-c2[nH]ncc2CN2CCN(c3ncc(C(F)(F)F)cc3Cl)CC2)cc1	-1.6
O=C1Nc2c(S(=O)(=O)Nc3ccccc3)cc(S(=O)(=O)Nc3ccccc3)c3cccc1c23	0.02
CCOC(=O)c1cnc(SCc2cccc(C(F)(F)F)c2)nc1N	-0.04
Cc1cc(C)cc(Oc2c(C(F)(F)F)oc3c(CN(C)C)c(O)ccc3c2=O)c1	1.7
Cc1ccc2ccc(C(Nc3ccccn3)c3ccc(Br)cc3)c(O)c2n1 (centres undefined)	5.7*
Cc1ccc(NC(=O)N(C)CCc2ccccn2)cc1Cl	0.37
Oc1ccccc1/C=N/Nc1nnc2c(n1)[nH]c1ccccc12	3.4*
Nc1ccc(Cc2nc3ccc(C(=O)O)cc3[nH]2)cc1	1.7
N#CC1=C(Nc2ccccc2Cl)SC(c2ccncc2)NC1=O (centres undefined)	0.01
O=C1NC(c2ccc([N+](=O)[O-])s2)Nc2ccccc21 (centres undefined)	-0.22
CC1Cc2cc(/C(O)=C3/C(=O)C(=O)N(CCN(C)C)C34C(=O)N(C)c3ccccc34)ccc2O1 (centres undefined)	4.4*
C/S(=N/S(=O)(=O)c1ccc(Cl)cc1)c1ccc(OC(=O)c2ccc(Cl)cc2)cc1 (centres undefined)	0.46
O=[N+]([O-])c1ccccc1S(=O)(=O)N1c2ccccc2OC1c1ccc(Cl)c(Cl)c1 (centres undefined)	0.45
CCN(CC(O)Cn1c2ccccc2c2ccccc21)S(=O)(=O)c1ccc(C)cc1 (centres undefined)	0.77
Cc1cc(C)c(CSC2=NCCCN2C2CCCCC2)c(C)c1	-0.56
N#Cc1ccc(CSC2=NCCCN2)cc1	0.28
CC1(C23CC4CC(CC(C4)C2)C3)CC(=O)O1 (centres undefined)	1
O=C(NCc1ccc(F)cc1)c1cnn2c1NC(c1cccs1)CC2C(F)(F)F (centres undefined)	2.2
SMILES	Dicer inh
COc1ccc(N(C2C=CS(=O)(=O)C2)S(=O)(=O)c2ccc(Cl)cc2)cc1 (centres undefined)	-1
Cc1ccc(C(Nc2cccc(C)n2)c2ccc3cccnc3c2O)cc1 (centres undefined)	17*
Cc1cc(C)c(S(=O)(=O)Nc2nc3ccccc3s2)c(C)c1	-3.9
O=C(NCC1COc2ccccc2O1)c1cc(Cl)sc1Cl (centres undefined)	0.6
CC(C)C(=O)n1c2ccc(F)cc2c2nc3ccccc3nc21	1.1
Cc1cccc(NC(c2cccc(O)c2)c2ccc3ccc(C)nc3c2O)n1 (centres undefined)	0.83
COc1ccc(OCC(O)Cn2c[n+](C)c3ccccc32)cc1 (centres undefined)	-0.74
CCOC(=O)c1c[nH]c2cc(OC)ccc2c1=O	0.11
Cc1nc(-n2cccc2)sc1C(=O)NN	-0.02
Cn1c(=O)oc2cc(S(=O)(=O)Nc3ccc(C(=O)O)cc3)ccc21	2
COc1ccccc1C1CCN(S(=O)(=O)c2ccc(C)cc2)CC1	-0.71
CCOc1ncnc2c1sc1nc(N3CCOCC3)c3c(c12)CCCC3	1.4
CCN(CC)c1ccc2c(c1)OC(N)=C(C#N)C2c1ccc(Cl)cc1 (centres undefined)	-0.3
Cc1nc2ccc(C(F)(F)F)cc2nc1C	3.5*
CCOC(=O)c1c(NC(=O)/C=C/C(=O)O)sc2c1CCCC2	-0.7
CCOC(=O)c1c(NC(=S)NCc2ccccc2)sc2c1CCN(C(=O)OCC)C2	3.7*
Cc1ccc2c(=O)c(C(=O)c3ccccc3Cl)coc2c1	3.8*
ONC(=Nc1cc(Cl)cc(Cl)c1)c1ccccc1	3*
COc1cccc(/C=N/n2cnc3sc(-c4ccccc4)cc3c2=O)c1	2.2
FC(F)(F)Oc1ccccc1NCn1nnc2ccccc21	3.6*
CN(C)C(=S)Nc1ccc(F)cc1F	7.7
O=C1C2ON(c3ccccc3)C(c3ccco3)C2C(=O)N1Cc1ccccc1 (centres undefined)	4.1*
O=C(Cn1nc(C(F)(F)F)c2c1CCC2)Nc1ccc(-n2cccc2)c(Cl)c1	0.53
COC(=O)Nc1c(-c2ccccc2)nc2ccccn12	-0.09
CC(C)c1ccc(NC(=O)Nc2csc(Cc3c(Cl)cccc3Cl)n2)cc1	1.4
COC(OC)c1ccc2c(N)c(C(=O)c3ccc(C)cc3)sc2n1	0.42
Cc1cccc(Oc2coc3cc(OC(=O)c4ccncc4)ccc3c2=O)c1	28*
COC(=O)C1=C(C)NC2=C(C(=O)CC(C)(C)C2)C1c1ccccc1OC (centres undefined)	2.8
CCCCCOC(=O)C1=C(C)NC2=C(C(=O)CC(C)(C)C2)C1c1ccc(O)c(OCC)c1 (centres undefined)	-0.48
C=C1c2cc(C)c(C)cc2NC(=O)N1c1ccccc1	2.9
